Data on 8 compounds can be found in PubChem BioAssay (NCI).

Compounds without any hit were thinned out: in the full panel of roughly 83,000, 20% have a hit.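 Compound tested at a single concentration for 48 hours in 96-well plates; a percent growth value below 10 was scored as active.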 Unmarked numbers belong to inactive results. Calls of active or inactive are those of the source.

Test systems include NCI-H23 lung; NCI-H226 lung; NCI-H322M lung; HOP-62 NSCLC; NCI-H460 lung; HOP-92 NSCLC; NCI-H522 lung; A549/ATCC NSCLC; 786-0 renal; COLO 205 colon; DU-145 prostate; K-562 leukemia; MALME-3M melanoma; MDA-MB-231 breast; SF-268 CNS; SF-295 CNS; SF-539 CNS; UACC-257 melanoma; RXF 393 renal; M14 melanoma.
What all share (assay): NCI-60 one-dose screen, 48 h (100 = growth as untreated, 0 = no growth, -100 = all killed)
What all share (settings): 10 µM unless noted

Turning to `COc1ccc(C(=O)c2cc3c(N)c(C(=O)Nc4ccc(Cl)cc4)sc3nc2C)cc1`, the growth in the test on NCI-H23 lung is 89.7%; in the test with NCI-H226 lung, 57.1%; with NCI-H322M lung, 87.1%; with HOP-62 NSCLC, 37.5%; with NCI-H460 lung, 68.4%; with HOP-92 NSCLC it was 78.2%. Also, the growth is 43.8% in the test on NCI-H522 lung; 77.1% with A549/ATCC NSCLC; 81.6% with 786-0 renal; 85.8% with COLO 205 colon; 90.1% in the test on DU-145 prostate; 31.1% in the test with K-562 leukemia. The growth in the test with MALME-3M melanoma was 58.7%; in the test with MDA-MB-231 breast, 81.2%; with SF-268 CNS, 56.4%; in the test on SF-295 CNS, 89.3%; in the test with SF-539 CNS, 71.9%; with UACC-257 melanoma it was 77.3%.
Take `c1ccc(-c2nn(-c3ccccc3)[n+](-c3cccc4ccccc34)n2)cc1`: the growth in the test with NCI-H23 lung is 1.91% (active); with NCI-H226 lung it was 26.9%; in the test on NCI-H322M lung, 42.2%; in the test with HOP-62 NSCLC, 41.7%; in the test with NCI-H460 lung, 1.82% (active); with HOP-92 NSCLC, -13.2% (active). In addition, the growth was -8.34% (active) with NCI-H522 lung; 23.4% in the test on A549/ATCC NSCLC; 42.5% in the test with 786-0 renal; 3.41% (active) with COLO 205 colon; 29.1% with DU-145 prostate; 8.3% (active) with K-562 leukemia. Also, the growth with MALME-3M melanoma was -38.7% (active); in the test on MDA-MB-231 breast, 31.5%; with RXF 393 renal, 30.8%; in the test on SF-268 CNS, 26.4%; in the test on SF-295 CNS, 16.8%; with SF-539 CNS, 25.6%. Moreover, the growth in the test on UACC-257 melanoma was 17.5%; in the test with M14 melanoma, 27.6%.
For `CC(=O)OCC(=O)C1(O)C(C)CC2C3C=C(C)C4=Cc5c(cnn5-c5ccccc5)CC4(C)C3C(O)CC21C` (stereo not given), the growth was 8.49% (active) in the test with NCI-H23 lung; 43.2% in the test on NCI-H226 lung; 57.9% with NCI-H322M lung; 7.4% (active) in the test with HOP-62 NSCLC; 6.3% (active) in the test with NCI-H460 lung; -0.484% (active) with HOP-92 NSCLC. Moreover, the growth in the test on NCI-H522 lung is 4.55% (active); in the test with A549/ATCC NSCLC it was 24.5%; with 786-0 renal, -39.2% (active); in the test on COLO 205 colon, -70.1% (active); in the test on DU-145 prostate it was 27.1%; with K-562 leukemia, 2.57% (active). Also, the growth in the test with MALME-3M melanoma was 25.6%; in the test on MDA-MB-231 breast it was -11.2% (active); in the test on RXF 393 renal, -5.14% (active); with SF-268 CNS, 31.1%; with SF-295 CNS it was -51.1% (active); in the test on SF-539 CNS it was -21.3% (active). Further, the figures for the growth in the test with UACC-257 melanoma and with M14 melanoma were 52.3% and -4.56% (active), respectively.
With `O=C(Nc1nc2ccc(S(=O)(=O)Nc3ccc(C4(C(F)(F)F)CC4)cc3)cc2[nH]1)c1cnccn1`, the growth in the test with NCI-H23 lung is 43.6%; in the test on NCI-H226 lung it was 54.1%; in the test with NCI-H322M lung, 46.6%; with HOP-62 NSCLC, 51.5%; in the test with NCI-H460 lung it was 8.38% (active); in the test on HOP-92 NSCLC, 39.3%. The growth in the test with NCI-H522 lung was 26.9%; with A549/ATCC NSCLC, 35.1%; in the test with 786-0 renal, 33.9%; in the test on COLO 205 colon, 35.1%; with DU-145 prostate, 30.4%; with K-562 leukemia, 21.4%. The growth is 37.3% in the test on MALME-3M melanoma; 59.2% in the test on MDA-MB-231 breast; 28.6% in the test with RXF 393 renal; 34.3% in the test with SF-268 CNS; 33.4% with SF-295 CNS; 5.95% (active) with SF-539 CNS. Besides, the growth in the test with UACC-257 melanoma was 48.5%; in the test with M14 melanoma, 34.7%.
For the compound `Cc1[nH]n(-c2cccc(Cl)c2)c(=O)c1/C=C1\C=Nc2ccc(Br)cc21`, the growth is 31.7% in the test on NCI-H23 lung; 69.1% with NCI-H226 lung; 54.9% with NCI-H322M lung; -16.4% (active) with HOP-62 NSCLC; -72.9% (active) with NCI-H460 lung; -16.9% (active) with HOP-92 NSCLC. In addition, the growth was 29.2% in the test with NCI-H522 lung; -8.71% (active) in the test on A549/ATCC NSCLC; -4.37% (active) in the test with 786-0 renal; 7.07% (active) with COLO 205 colon; 36.2% in the test on DU-145 prostate; 64% with K-562 leukemia. Also, the growth with MALME-3M melanoma is 12.6%; in the test on MDA-MB-231 breast, 17.4%; in the test with RXF 393 renal, -44.4% (active); in the test on SF-268 CNS it was 51.1%; in the test on SF-295 CNS, 31.3%; in the test with SF-539 CNS, 42.2%. Besides, the growth in the test with UACC-257 melanoma was 75.1%; in the test on M14 melanoma, 54.3%.
For `Nc1nc(N)nc(NCc2ccccc2)n1`, the growth is 97.1% in the test with NCI-H23 lung; 95.4% in the test on NCI-H226 lung; 95.4% in the test on NCI-H322M lung; 105% with HOP-62 NSCLC; 109% with NCI-H460 lung; 108% in the test on HOP-92 NSCLC. The growth in the test on NCI-H522 lung is 99.3%; in the test on A549/ATCC NSCLC, 101%; in the test with 786-0 renal, 102%; with COLO 205 colon, 119%; in the test with DU-145 prostate, 112%; with K-562 leukemia, 89.3%. The growth in the test on MALME-3M melanoma was 108%; with MDA-MB-231 breast it was 108%; in the test on SF-268 CNS, 100%; with SF-295 CNS, 100%; with SF-539 CNS it was 100%; in the test with UACC-257 melanoma it was 110%.
With `Cc1ccc2[nH]c(=S)n(-c3ccc(S(=O)(=O)Nc4ccc(Cl)nn4)cc3)c(=O)c2c1`, the growth was 101% in the test on NCI-H23 lung; 98.9% in the test with NCI-H226 lung; 110% in the test on NCI-H322M lung; 104% with HOP-62 NSCLC; 104% in the test on NCI-H460 lung; 104% in the test on HOP-92 NSCLC. Besides, the growth with NCI-H522 lung was 92.5%; in the test with A549/ATCC NSCLC it was 103%; in the test on 786-0 renal it was 60.7%; in the test with COLO 205 colon it was 110%; in the test with DU-145 prostate it was 109%; in the test with K-562 leukemia, 102%. Besides, the growth in the test on MALME-3M melanoma was 101%; in the test with MDA-MB-231 breast, 101%; in the test with SF-268 CNS, 101%; with SF-295 CNS it was 104%; with SF-539 CNS, 95.6%; in the test with UACC-257 melanoma, 99.7%. Moreover, the growth with M14 melanoma is -69.5% (active).
`CC(=O)[C@@H]1CC[C@]2(C(N)=O)CC[C@]3(C)[C@H](CC[C@@H]4[C@@]5(C)CCC(=O)C(C)(C)[C@@H]5CC[C@]43C)[C@@H]12`: the growth with NCI-H23 lung is 95.1%; with NCI-H226 lung, 102%; in the test on NCI-H322M lung, 99.3%; in the test on HOP-62 NSCLC it was 92%; with NCI-H460 lung it was 101%; in the test with HOP-92 NSCLC, 103%. Moreover, the growth was 87.2% with NCI-H522 lung; 96.3% in the test with A549/ATCC NSCLC; 89.6% in the test with 786-0 renal; 102% with COLO 205 colon; 105% in the test with DU-145 prostate; 88.4% in the test on K-562 leukemia. The growth with MALME-3M melanoma is 112%; in the test on MDA-MB-231 breast, 95.8%; with RXF 393 renal, 109%; in the test on SF-268 CNS it was 95.4%; in the test on SF-295 CNS, 93.8%; in the test on SF-539 CNS, 99.5%. The growth in the test with UACC-257 melanoma was 93.6%; with M14 melanoma, 93.4%.
